About 79,000 compounds went through this panel and 15% of them were active in at least one assay; those are over-represented in the sample as a whole. Unmarked numbers belong to inactive results. Calls of active or inactive are those of the source. Cut-off read from the data, not from the text of the source: active = growth inhibition above about 70%; inactive = the rest.
How the values were obtained:
[1] = NCI Yeast Anticancer Drug Screen. Data for the rad50 strain (AID 155);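 note: 0% = growth of vehicle-only cultures of the same strain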; details: S. cerevisiae rad50 strain growth inhibition, hits give high values
In short: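 A DNA repair-deficient yeast mutant serves as the test organism; compound-induced growth inhibition is calculated against vehicle-treated cells.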

[2] = NCI Yeast Anticancer Drug Screen. Data for the mec2-1 strain (AID 157); details: S. cerevisiae mec2-1 strain, hits give high values
In short: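 Mutant yeast (mec2-1) grown with compound; growth inhibition relative to vehicle control reported.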

[3] = NCI Yeast Anticancer Drug Screen. Data for the sgs1 mgt1 strain (AID 161);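 note: 0% = growth of cultures given vehicle only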; details: S. cerevisiae sgs1 mgt1 strain, hits give high values
In short: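 Percent growth inhibition was derived by comparing compound-exposed mutant yeast with vehicle-exposed cultures. The strain carries alterations in DNA damage repair.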

[4] = NCI Yeast Anticancer Drug Screen. Data for the cln2 rad14 strain (AID 165);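 note: 0% = growth equal to vehicle treated cultures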; details: S. cerevisiae cln2 rad14 strain, hits give high values
In short: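 Readout is yeast growth inhibition versus vehicle-treated controls, using a strain with cln2 and rad14 alterations exposed to compound.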

[5] = NCI Yeast Anticancer Drug Screen. Data for the bub3 strain (AID 167); details: S. cerevisiae bub3 mutant strain, hits give high values
In short: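 Inhibition values come from growth of compound-treated mutant yeast normalised to vehicle-treated controls.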

[6] = NCI Yeast Anticancer Drug Screen. Data for the mlh1 rad18 strain (AID 175); details: S. cerevisiae mlh1 rad18 strain growth inhibition, hits give high values
In short: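 Genetically defined yeast (DNA repair-deficient) exposed to compounds; growth inhibition determined relative to vehicle.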

[7] = at 5.0 µM (retest, dose inferred, filed as 0.5)
[8] = at 50.0 µM (retest, dose inferred, filed as 5.0)

Row | Compound | growth inhibition [1, 7] | growth inhibition [1, 8] | growth inhibition ([1]; at 50.0 µM) | growth inhibition [2, 7] | growth inhibition [2, 8] | growth inhibition ([2]; at 50.0 µM) | growth inhibition [3, 7] | growth inhibition [3, 8] | growth inhibition ([3]; at 50.0 µM) | growth inhibition [4, 7] | growth inhibition [4, 8] | growth inhibition ([4]; at 50.0 µM) | growth inhibition [5, 7] | growth inhibition [5, 8] | growth inhibition ([5]; at 50.0 µM) | growth inhibition [6, 7] | growth inhibition [6, 8] | growth inhibition ([6]; at 50.0 µM)
1 | COC1/C=C\C=C(/C)C(=O)Nc2cc3nc4cc(Br)ccc4oc-3c(c2=O)CC(C)CC(OC)C(O)C(C)/C=C(\C)C1OC(N)=O (stereo not given) | 54% | 95% (active) | 90.2% (active) | 81% (active) | 96% (active) | 92% (active) | 46% | 94% (active) | 89.9% (active) | 50% | 96% (active) | 83.2% (active) | 79% (active) | 96% (active) | 91.8% (active) | 81% (active) | 95% (active) | 89.4% (active)
2 | Cc1ccc(NC(=S)SCc2ccc(Cl)cc2)cc1Cl | 33% | 97% (active) | 90.5% (active) | 19% | 98% (active) | 92.3% (active) | 44% | 99% (active) | 92.2% (active) | 40% | 98% (active) | 89.8% (active) | 55% | 99% (active) | 91.9% (active) | 23% | 97% (active) | 91% (active)
3 | CCCCCCCCCCN(CCCCCCCCCC)CC(O)c1cc(-c2ccccc2)nc2ccccc12 (stereo not given) | -1% | 74% (active) | 36.2% | -2% | 34% | 21.9% | -22% | 93% (active) | 38.8% | 0% | 26% | -18.1% | 0% | 58% | 26.9% | 4% | 57% | 55%
4 | C[N+](C)(C)CCCCCCCCCCC(=O)N/N=C/c1ccc([N+](=O)[O-])o1 | 6% | 8% | 9.85% | 2% | 7% | 4.35% | 6% | 18% | 48.9% | 2% | 2% | 32.3% | 0% | -3% | -3.85% | 9% | 15% | 64.6%
5 | O=[N+]([O-])/C=C/c1cc2ccccc2[nH]1 | 6% | 99% (active) | 99.5% (active) | -6% | 100% (active) | 99.5% (active) | 9% | 99% (active) | 99.4% (active) | 11% | 99% (active) | 96.5% (active) | -8% | 100% (active) | 99.5% (active) | 16% | 99% (active) | 99.2% (active)
6 | Cc1c(O)ccc(C(=O)CCl)c1O | -147% | 38% | 58.8% | -44% | 5% | 61.6% | -53% | 42% | 60.4% | -55% | -11% | 12.9% | -69% | -3% | 41.4% | -111% | 33% | 68.3%
7 | CCCN(CCC)C(=O)C(C)C | 1% | -1% | 9.95% | 2% | -4% | -5.6% | -1% | -7% | -5.3% | 0% | -4% | 32.5% | -2% | -2% | -13.1% | 3% | -3% | 16.1%
8 | O=[N+]([O-])/C(C(Cl)=C(Cl)Cl)=C(/Cl)SCc1ccccc1 | 100% (active) | 99% (active) | 89.8% (active) | 100% (active) | 99% (active) | 93.4% (active) | 99% (active) | 99% (active) | 90.1% (active) | 99% (active) | 99% (active) | 91.5% (active) | 99% (active) | 99% (active) | 91.5% (active) | 99% (active) | 99% (active) | 86.2% (active)
9 | CCNc1ccccc1C | 3% | 91% (active) | 98.7% (active) | -1% | 88% (active) | 98.2% (active) | -2% | 86% (active) | 97% (active) | 2% | 97% (active) | 96.4% (active) | 7% | 82% (active) | 97.7% (active) | 3% | 97% (active) | 98.3% (active)
10 | CCCCCCCCCCCCNC(=O)C[n+]1ccc(C(N)=O)cc1 | -34% | 72% (active) | 61.2% | -6% | 61% | 49% | 1% | 77% (active) | 74.2% (active) | -6% | 86% (active) | 24.6% | -9% | 94% (active) | 29.2% | 0% | 92% (active) | 41.8%

— PubChem BioAssay (NCI)
